From PMC7862700, “An all-to-all approach to the identification of sequence-specific readers for epigenetic DNA modifications on cytosine”

Experiments:
Test in all cases: DAPPL (digital affinity profiling via proximity ligation, sequencing); 10 mM Tris-HCl pH 7.5, 50 mM NaCl, 1 mM DTT, 4% glycerol, room temperature, 30 min; GST-TFs on glutathione beads, 16-mer random dsDNA library, 0.1% formaldehyde crosslink after washing; high values mean tight binding
FEV = molecular target: T1, FEV (Homo sapiens, UniProt Q99581 1-238); conditions: protein: recombinant; tags: N-terminal GST; dsDNA, one strand shown
T1 sequence: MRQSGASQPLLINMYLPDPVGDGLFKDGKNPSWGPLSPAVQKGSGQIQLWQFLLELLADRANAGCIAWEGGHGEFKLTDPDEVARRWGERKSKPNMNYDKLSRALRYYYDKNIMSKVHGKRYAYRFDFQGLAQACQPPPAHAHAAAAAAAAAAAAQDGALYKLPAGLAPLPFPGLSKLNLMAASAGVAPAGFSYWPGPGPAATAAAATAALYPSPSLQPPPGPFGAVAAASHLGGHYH
Method in brief: (§1)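 Binding signal is defined as a hexamer's read frequency for one factor over its frequency for the tag-only sample. To obtain reads, GST-fused human transcription factors were expressed in yeast, captured on glutathione beads, barcoded with DNA and pooled with that sample. Pools met 200 nmole of a 16-mer random double-stranded DNA library in Tris/NaCl/DTT/glycerol buffer for 30 min at room temperature before washing, 0.1% formaldehyde crosslinking, proximity ligation (BsaI/T4 ligase, 1 h, 37 °C), PCR and Illumina NextSeq500 sequencing.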

ETV5 = ETV5 (Homo sapiens, UniProt P41161 1-510); conditions: protein: recombinant; tags: N-terminal GST; dsDNA, one strand shown
Sequence of ETV5 (P41161 whole entry): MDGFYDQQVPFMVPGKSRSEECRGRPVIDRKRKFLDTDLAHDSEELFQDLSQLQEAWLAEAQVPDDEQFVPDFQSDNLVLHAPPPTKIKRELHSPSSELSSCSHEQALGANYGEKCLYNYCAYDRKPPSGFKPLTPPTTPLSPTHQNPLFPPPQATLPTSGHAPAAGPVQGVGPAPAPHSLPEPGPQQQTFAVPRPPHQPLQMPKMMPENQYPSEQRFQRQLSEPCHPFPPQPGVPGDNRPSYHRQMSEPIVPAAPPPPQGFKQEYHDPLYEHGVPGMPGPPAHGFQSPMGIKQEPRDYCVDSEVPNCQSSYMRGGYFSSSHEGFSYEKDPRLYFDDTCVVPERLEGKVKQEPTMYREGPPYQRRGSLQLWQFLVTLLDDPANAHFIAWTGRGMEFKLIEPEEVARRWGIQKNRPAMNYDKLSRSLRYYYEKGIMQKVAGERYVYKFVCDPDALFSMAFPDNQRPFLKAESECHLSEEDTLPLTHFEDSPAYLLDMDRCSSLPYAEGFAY
Method in brief: as §1

HSF1 = HSF1 (Homo sapiens, UniProt Q00613 1-529); conditions: protein: recombinant; tags: N-terminal GST; chain copies: 3; dsDNA, one strand shown
Sequence of HSF1 (Q00613 whole entry): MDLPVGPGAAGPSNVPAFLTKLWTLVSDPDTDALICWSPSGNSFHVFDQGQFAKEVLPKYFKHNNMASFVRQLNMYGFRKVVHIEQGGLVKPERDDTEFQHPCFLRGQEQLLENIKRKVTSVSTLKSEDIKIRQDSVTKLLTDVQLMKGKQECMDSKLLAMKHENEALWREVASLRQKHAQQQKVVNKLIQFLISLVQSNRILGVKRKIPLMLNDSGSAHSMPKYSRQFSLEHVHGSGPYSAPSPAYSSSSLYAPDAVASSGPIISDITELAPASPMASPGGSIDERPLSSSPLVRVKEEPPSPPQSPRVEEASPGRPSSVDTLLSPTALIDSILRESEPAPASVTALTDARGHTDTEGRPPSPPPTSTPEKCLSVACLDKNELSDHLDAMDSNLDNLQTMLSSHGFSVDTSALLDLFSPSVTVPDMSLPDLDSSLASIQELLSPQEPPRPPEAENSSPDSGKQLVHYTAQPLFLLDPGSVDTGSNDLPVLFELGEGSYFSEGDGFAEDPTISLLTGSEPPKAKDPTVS
Method in brief: as §1

SPIC = molecular target: T2, SPIC (Homo sapiens, UniProt Q8N5J4 1-248); conditions: protein: recombinant; tags: N-terminal GST; dsDNA, one strand shown
T2 sequence: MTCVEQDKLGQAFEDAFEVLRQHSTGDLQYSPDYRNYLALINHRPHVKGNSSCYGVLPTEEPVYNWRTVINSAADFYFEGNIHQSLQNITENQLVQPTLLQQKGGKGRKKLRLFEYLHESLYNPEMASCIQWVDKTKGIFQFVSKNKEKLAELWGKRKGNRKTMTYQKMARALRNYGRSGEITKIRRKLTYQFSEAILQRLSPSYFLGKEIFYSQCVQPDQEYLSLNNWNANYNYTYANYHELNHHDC
Method in brief: as §1

ELF4 = ELF4 (Homo sapiens, UniProt Q99607 1-663); conditions: protein: recombinant; tags: N-terminal GST; dsDNA, one strand shown
Sequence of ELF4 (Q99607 whole entry): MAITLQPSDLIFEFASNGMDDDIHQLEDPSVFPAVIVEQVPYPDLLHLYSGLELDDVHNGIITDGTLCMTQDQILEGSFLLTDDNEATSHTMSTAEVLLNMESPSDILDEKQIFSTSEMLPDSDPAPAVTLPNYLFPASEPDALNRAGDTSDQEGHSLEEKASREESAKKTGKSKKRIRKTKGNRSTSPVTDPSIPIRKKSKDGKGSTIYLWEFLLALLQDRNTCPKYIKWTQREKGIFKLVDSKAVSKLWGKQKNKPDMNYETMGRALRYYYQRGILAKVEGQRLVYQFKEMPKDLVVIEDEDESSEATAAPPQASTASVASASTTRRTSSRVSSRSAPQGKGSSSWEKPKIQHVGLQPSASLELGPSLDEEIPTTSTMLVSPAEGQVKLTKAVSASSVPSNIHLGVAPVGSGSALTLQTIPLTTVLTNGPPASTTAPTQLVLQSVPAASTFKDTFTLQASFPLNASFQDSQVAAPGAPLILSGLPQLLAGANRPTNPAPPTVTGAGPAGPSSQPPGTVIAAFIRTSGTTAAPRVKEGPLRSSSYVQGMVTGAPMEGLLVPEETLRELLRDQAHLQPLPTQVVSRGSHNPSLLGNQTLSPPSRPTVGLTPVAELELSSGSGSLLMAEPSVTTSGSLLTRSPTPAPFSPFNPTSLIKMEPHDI
Method in brief: as §1

ELK4 = molecular target: T3, ELK4 (Homo sapiens, UniProt P28324-2 1-405); conditions: protein: recombinant; tags: N-terminal GST; dsDNA, one strand shown
T3 sequence: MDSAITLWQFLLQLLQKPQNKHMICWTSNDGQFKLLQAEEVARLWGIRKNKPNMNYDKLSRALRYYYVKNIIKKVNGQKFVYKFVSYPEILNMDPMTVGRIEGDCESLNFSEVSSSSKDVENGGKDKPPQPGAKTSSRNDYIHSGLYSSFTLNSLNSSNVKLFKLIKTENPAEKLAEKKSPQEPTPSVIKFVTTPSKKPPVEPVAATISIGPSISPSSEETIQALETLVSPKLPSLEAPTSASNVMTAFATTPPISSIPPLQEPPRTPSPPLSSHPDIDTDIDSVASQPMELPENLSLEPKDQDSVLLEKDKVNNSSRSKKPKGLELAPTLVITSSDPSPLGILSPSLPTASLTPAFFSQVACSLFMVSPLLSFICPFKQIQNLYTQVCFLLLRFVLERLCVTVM
Method in brief: as §1

ETV2 = molecular target: T4, ETV2 (Homo sapiens, UniProt O00321 1-342); conditions: protein: recombinant; tags: N-terminal GST; dsDNA, one strand shown
T4 sequence: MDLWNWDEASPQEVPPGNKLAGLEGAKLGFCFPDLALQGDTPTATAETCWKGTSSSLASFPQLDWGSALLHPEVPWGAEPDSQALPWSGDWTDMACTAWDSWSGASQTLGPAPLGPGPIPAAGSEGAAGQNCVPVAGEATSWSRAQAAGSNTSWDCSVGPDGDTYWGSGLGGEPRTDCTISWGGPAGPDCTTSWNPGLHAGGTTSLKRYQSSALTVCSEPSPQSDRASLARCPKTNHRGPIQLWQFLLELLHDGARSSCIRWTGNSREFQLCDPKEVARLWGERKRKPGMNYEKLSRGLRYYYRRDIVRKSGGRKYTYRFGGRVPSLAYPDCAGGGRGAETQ
Method in brief: as §1

ELF3 = molecular target: T5, ELF3 (Homo sapiens, UniProt P78545 1-371); conditions: protein: recombinant; tags: N-terminal GST; dsDNA, one strand shown
T5 sequence: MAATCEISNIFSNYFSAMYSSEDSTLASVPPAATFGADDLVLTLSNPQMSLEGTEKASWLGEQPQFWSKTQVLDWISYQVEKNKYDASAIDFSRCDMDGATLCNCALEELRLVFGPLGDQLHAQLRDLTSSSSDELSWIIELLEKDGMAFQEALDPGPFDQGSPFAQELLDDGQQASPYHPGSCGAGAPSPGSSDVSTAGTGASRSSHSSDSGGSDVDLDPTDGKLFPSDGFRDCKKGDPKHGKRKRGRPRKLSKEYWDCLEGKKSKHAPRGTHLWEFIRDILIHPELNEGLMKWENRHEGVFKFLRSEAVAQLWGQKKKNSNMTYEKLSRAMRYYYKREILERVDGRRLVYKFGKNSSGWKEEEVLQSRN
Method in brief: as §1

CRX = CRX (Homo sapiens, UniProt O43186 1-299); conditions: protein: recombinant; tags: N-terminal GST; dsDNA, one strand shown
Sequence of CRX (O43186 whole entry): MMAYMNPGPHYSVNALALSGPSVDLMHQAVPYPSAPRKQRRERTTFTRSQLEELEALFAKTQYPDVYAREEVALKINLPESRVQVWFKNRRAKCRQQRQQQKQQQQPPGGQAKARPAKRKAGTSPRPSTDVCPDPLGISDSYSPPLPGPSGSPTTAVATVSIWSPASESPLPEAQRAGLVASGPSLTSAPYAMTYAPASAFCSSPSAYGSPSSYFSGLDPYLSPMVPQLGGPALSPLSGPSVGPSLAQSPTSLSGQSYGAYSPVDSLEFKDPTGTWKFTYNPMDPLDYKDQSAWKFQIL
Method in brief: as §1

ETV1 = ETV1 (Homo sapiens, UniProt P50549 1-477); conditions: protein: recombinant; tags: N-terminal GST; dsDNA, one strand shown
Sequence of ETV1 (P50549 whole entry): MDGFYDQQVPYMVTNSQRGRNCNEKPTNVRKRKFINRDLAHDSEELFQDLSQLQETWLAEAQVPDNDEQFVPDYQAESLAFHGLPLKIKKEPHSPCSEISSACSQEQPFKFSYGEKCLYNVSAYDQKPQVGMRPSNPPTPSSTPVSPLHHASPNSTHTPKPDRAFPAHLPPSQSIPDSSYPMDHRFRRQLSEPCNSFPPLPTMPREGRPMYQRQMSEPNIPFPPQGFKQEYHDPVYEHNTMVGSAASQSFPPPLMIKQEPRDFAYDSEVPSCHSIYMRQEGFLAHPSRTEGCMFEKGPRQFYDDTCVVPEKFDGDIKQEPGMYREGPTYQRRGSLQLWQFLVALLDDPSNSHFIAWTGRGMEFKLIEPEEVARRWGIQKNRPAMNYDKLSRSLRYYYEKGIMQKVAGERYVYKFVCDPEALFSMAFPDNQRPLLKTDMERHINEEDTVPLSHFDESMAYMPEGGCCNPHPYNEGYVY
Method in brief: as §1

ERF = molecular target: T6, ERF (Homo sapiens, UniProt P50548 1-548); conditions: protein: recombinant; tags: N-terminal GST; dsDNA, one strand shown
T6 sequence: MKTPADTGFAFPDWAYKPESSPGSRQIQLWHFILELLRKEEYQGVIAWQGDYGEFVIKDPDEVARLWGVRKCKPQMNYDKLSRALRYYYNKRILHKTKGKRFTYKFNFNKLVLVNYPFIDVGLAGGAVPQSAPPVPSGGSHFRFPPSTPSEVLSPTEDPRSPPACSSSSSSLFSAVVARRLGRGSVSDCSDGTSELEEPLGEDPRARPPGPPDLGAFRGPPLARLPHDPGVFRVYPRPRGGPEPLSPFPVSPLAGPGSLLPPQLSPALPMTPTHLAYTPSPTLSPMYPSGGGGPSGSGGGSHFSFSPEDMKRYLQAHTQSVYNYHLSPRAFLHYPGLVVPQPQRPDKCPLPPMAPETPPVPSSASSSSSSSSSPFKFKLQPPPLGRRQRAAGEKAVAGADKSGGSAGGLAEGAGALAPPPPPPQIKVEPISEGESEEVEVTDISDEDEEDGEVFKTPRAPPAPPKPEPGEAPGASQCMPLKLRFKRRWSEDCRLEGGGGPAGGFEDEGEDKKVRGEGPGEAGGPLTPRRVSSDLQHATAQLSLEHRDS
Method in brief: as §1

ETV3L = molecular target: T7, ETV3L (Homo sapiens, UniProt Q6ZN32 1-361); conditions: protein: recombinant; tags: N-terminal GST; dsDNA, one strand shown
T7 sequence: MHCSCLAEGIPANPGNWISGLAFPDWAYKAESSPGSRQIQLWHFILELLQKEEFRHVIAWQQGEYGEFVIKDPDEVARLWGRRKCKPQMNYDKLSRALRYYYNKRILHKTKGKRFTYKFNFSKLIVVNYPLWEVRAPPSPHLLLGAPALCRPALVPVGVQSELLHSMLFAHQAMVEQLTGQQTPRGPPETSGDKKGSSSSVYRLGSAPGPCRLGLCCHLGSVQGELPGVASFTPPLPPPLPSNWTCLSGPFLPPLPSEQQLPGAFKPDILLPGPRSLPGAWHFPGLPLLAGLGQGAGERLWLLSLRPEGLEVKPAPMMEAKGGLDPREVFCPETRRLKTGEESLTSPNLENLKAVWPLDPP
Method in brief: as §1

ETS2 = molecular target: T8, ETS2 (Homo sapiens, UniProt P15036 1-469); conditions: protein: recombinant; tags: N-terminal GST; dsDNA, one strand shown
T8 sequence: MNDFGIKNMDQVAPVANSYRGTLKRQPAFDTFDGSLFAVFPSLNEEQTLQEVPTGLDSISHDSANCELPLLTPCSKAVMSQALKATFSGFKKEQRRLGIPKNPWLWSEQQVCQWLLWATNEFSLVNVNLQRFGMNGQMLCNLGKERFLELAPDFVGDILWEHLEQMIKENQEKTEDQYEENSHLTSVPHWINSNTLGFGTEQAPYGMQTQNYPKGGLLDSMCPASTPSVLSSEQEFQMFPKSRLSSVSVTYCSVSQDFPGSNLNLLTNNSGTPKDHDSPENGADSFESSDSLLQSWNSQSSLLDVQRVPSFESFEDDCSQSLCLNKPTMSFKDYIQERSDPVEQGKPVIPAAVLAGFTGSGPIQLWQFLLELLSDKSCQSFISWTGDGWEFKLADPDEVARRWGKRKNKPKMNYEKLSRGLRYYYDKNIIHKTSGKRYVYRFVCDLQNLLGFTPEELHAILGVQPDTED
Method in brief: as §1

SPDEF = molecular target: T9, SPDEF (Homo sapiens, UniProt O95238 1-335); conditions: protein: recombinant; tags: N-terminal GST; dsDNA, one strand shown
T9 sequence: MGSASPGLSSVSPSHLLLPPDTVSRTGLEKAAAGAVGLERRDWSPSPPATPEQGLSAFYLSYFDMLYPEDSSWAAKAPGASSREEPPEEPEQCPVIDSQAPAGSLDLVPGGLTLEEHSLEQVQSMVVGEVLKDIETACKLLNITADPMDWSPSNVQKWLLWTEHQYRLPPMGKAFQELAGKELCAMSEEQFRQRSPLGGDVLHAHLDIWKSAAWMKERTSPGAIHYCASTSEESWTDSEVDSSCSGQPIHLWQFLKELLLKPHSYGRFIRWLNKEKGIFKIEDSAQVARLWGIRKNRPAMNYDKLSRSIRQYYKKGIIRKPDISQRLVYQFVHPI
Method in brief: as §1

ETV7 = molecular target: T10, ETV7 (Homo sapiens, UniProt Q9Y603 1-341); conditions: protein: recombinant; tags: N-terminal GST; dsDNA, one strand shown
T10 sequence: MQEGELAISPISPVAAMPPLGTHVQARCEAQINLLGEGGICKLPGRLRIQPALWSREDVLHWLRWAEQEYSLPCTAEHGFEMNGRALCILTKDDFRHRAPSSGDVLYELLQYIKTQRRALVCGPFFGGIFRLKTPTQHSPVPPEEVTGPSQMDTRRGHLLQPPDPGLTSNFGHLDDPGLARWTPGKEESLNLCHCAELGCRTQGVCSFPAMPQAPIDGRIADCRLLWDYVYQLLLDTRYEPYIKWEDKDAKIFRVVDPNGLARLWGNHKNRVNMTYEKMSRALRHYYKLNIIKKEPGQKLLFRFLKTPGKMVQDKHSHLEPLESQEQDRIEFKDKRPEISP
Method in brief: as §1

ELF5 = molecular target: T11, ELF5 (Homo sapiens, UniProt Q9UKW6-2 1-255); conditions: protein: recombinant; tags: N-terminal GST; dsDNA, one strand shown
T11 sequence: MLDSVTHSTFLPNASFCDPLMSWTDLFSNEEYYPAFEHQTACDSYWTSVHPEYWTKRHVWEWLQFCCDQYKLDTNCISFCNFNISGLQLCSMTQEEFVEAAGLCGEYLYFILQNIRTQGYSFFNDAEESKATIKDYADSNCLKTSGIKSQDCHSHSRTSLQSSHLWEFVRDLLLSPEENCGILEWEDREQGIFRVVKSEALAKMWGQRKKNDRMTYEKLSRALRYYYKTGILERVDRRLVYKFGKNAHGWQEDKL
Method in brief: as §1

ETV3 = molecular target: T12, ETV3 (Homo sapiens, UniProt P41162-2 1-143); conditions: protein: recombinant; tags: N-terminal GST; dsDNA, one strand shown
T12 sequence: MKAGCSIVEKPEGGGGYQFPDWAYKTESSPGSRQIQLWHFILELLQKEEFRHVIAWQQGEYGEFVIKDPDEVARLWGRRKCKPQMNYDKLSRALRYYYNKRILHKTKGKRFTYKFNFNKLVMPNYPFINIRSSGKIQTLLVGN
Method in brief: as §1

ETV6 = ETV6 (Homo sapiens, UniProt P41212 1-452); conditions: protein: recombinant; tags: N-terminal GST; dsDNA, one strand shown
Sequence of ETV6 (P41212 whole entry): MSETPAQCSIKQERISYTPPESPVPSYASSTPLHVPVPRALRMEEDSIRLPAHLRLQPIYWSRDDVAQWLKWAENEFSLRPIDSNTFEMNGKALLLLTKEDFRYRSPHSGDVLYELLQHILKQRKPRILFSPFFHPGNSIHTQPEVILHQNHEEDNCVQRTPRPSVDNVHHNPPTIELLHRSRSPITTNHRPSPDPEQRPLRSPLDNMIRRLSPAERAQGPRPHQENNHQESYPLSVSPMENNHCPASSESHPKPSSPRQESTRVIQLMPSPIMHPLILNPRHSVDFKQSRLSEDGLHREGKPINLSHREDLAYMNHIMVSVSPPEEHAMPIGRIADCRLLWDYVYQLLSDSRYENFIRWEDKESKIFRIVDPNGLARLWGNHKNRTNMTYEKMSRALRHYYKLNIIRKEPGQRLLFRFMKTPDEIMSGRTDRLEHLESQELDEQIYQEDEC
Method in brief: as §1

CGATGG
binding signal (FEV): 1.23 fold enrichment (6-mer frequency, TF over GST control)
binding signal (ETV5): 1.28 fold enrichment (6-mer frequency, TF over GST control)
binding signal (HSF1): 1.36 fold enrichment (6-mer frequency, TF over GST control)
binding signal (SPIC): 1.31 fold enrichment (6-mer frequency, TF over GST control)
binding signal (ELF4): 1.36 fold enrichment (6-mer frequency, TF over GST control)
binding signal (ELK4): 1.46 fold enrichment (6-mer frequency, TF over GST control)
binding signal (ETV2): 1.34 fold enrichment (6-mer frequency, TF over GST control)
binding signal (ELF3): 1.15 fold enrichment (6-mer frequency, TF over GST control)
binding signal (CRX): 1.14 fold enrichment (6-mer frequency, TF over GST control)
binding signal (ETV1): 1.41 fold enrichment (6-mer frequency, TF over GST control)
binding signal (ERF): 1.18 fold enrichment (6-mer frequency, TF over GST control)
binding signal (ETV3L): 1.34 fold enrichment (6-mer frequency, TF over GST control)
binding signal (ETS2): 1.33 fold enrichment (6-mer frequency, TF over GST control)
binding signal (SPDEF): 1.29 fold enrichment (6-mer frequency, TF over GST control)
binding signal (ETV7): 1.39 fold enrichment (6-mer frequency, TF over GST control)
binding signal (ELF5): 1.18 fold enrichment (6-mer frequency, TF over GST control)
binding signal (ETV3): 1.24 fold enrichment (6-mer frequency, TF over GST control)
binding signal (ETV6): 1.33 fold enrichment (6-mer frequency, TF over GST control)
